PubChem BioAssay (NCATS)
Inconclusive results are not listed. A call without a number means that no potency is given here. Values without a mark were called inactive. Active and inactive are the calls of the source. Calls come from the whole dose curve; as a rule, active = well fitted curve in the direction sought with a large enough effect; inconclusive = small, poorly fitted or top-dose-only effect, or another doubt; inactive = no such curve, though single readings can be large; an effect the other way counts as inactive or inconclusive.

Experiments:
[1] = P-glycoprotein substrates identified in KB-3-1 adenocarcinoma cell line, qHTS therapeutic library screen (AID 1346986); note: nearly all actives have a fitted effect of over 60% in size
Summary of the method: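 Cells seeded 500/well in DMEM/10% FCS; compounds pinned in dose-response; 72 h incubation; CellTiter-Glo added, 5 min, luminescence. KB-8-5-11 run ±tariquidar to test reversal of P-gp resistance.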

[2] = P-glycoprotein substrates identified in KB-8-5-11 adenocarcinoma cell line, qHTS therapeutic library screen (AID 1346987); note: nearly all actives have a fitted effect of over 65% in size; for activity change, negative = cytotoxicity: series mostly up to about 44 µM
Summary of the method: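 KB-8-5-11, a colchicine-selected P-gp-overexpressing KB-3-1 subline, was grown without colchicine for the assay. Cells were seeded at 500 cells/well, dosed in concentration-response and incubated 72 h at 37 degree C, 5% CO2. Viability was read by CellTiter-Glo luminescence.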

With `CC(O)(CC(=O)O)CC(=O)OCc1ccc(O[C@@H]2O[C@H](CO)[C@@H](O)[C@H](O)[C@H]2O)cc1` (stereo partly specified) the Potency [1] was “inactive” and the Potency [2] was “inactive”.
In the case of `CC1(C)CC[C@]2(C(=O)O)CC[C@]3(C)C(=CCC4[C@@]5(C)C[C@@H](O)[C@H](O)C(C)(C)C5CC[C@]43C)C2C1` (stereo partly specified), the Potency [1] is reported as “inactive” and the Potency [2] is reported as “inactive”.
In the case of `CC1(C)CC[C@]2(C(=O)O[C@@H]3O[C@H](CO)[C@@H](O)[C@H](O)[C@H]3O)CC[C@]3(C)C(=CCC4[C@@]5(C)C[C@@H](O)[C@H](O)C(C)(C)C5CC[C@]43C)C2[C@@H]1O` (stereo partly specified), the Potency [1] is reported as “inactive” and the Potency [2] is reported as “inactive”.
For `COC(=O)C(C)C1CCC2(C)C(=O)C=CC(C)(O)C2C1O` (stereo unspecified), the Potency [1] was “inactive” and the Potency [2] was “inactive”.
For `COC(=O)C1=CO[C@@H](O[C@@H]2O[C@H](CO)[C@@H](O)[C@H](O)[C@H]2O)C2C1C(=O)C[C@H]2C` (stereo partly specified), the Potency [1] was “inactive” and the Potency [2] was “inactive”.
For `CC(CO)C1CCC2(C)CC3C(CO)CC(O)C3C(C)(O)C/C=C/12` (stereo unspecified), the Potency [1] was “inactive” and the Potency [2] was “inactive”.
In the case of `CC1C(=O)OCC2=CCN3CCC(OC(=O)C(C)(O)C1(C)O)C23` (stereo unspecified), the Potency [1] is reported as “inactive” and the Potency [2] is reported as “inactive”.
With `C=C1C[C@]23C[C@H]1CC[C@H]2C1=C[C@H]2OC(=O)[C@@](C)([C@H]1[C@@H]3C(=O)O)[C@H]2O` the Potency [1] was “inactive” and the Potency [2] was “inactive”.
In the case of `CC(=O)OC/C=C(\C)C(CC1C(C)=C(OC(C)=O)C(=O)C2C(C)(C)C(O)CCC12C)OC(C)=O` (stereo unspecified), the Potency [1] is reported as “inactive” and the Potency [2] is reported as “inactive”.
For `O=C1CCC(=O)N(O)CCCCCNC(=O)CCC(=O)N(O)CCOCCNC(=O)CCC(=O)N(O)CCCCCN1`, the Potency [1] was “inactive” and the Potency [2] was “inactive”.
With `CCC(C)/C=C(C)/C=C/c1cc2c(cn1)C(=O)C(C)(OC(C)=O)C(O)=C2Cl` (stereo unspecified) the Potency [1] was “inactive” and the Potency [2] was “inactive”.
In the case of `CC(=O)C12OC(C)(C)OC1CC1C3CCC4=CC(=O)C=CC4(C)C3(F)C(O)CC12C` (stereo unspecified), the Potency [1] is reported as “inactive” and the Potency [2] is reported as “inactive”.
In the case of `O=C(/C=C/c1ccccc1)OC[C@]12O[C@H]1[C@@H](O)[C@@H]1C=CO[C@@H](O[C@@H]3O[C@H](CO)[C@@H](O)[C@H](O)[C@H]3O)[C@@H]12`, the Potency [1] is reported as “inactive” and the Potency [2] is reported as “inactive”.
For `N#C[C@@H]1CCCN1C(=O)CNC12CC3CC(CC(O)(C3)C1)C2`, the Potency [1] was “inactive” and the Potency [2] was “inactive”.
In the case of `CC1OC(OC2C(O)C(OC3CCC4(C)C(CCC5(C)C4CC=C4C6CC(C)(COC7OC(CO)C(O)C(O)C7O)CC(O)C6(C)CCC45C)C3(C)C)OC(C(=O)O)C2O)C(O)C(O)C1OC1OCC(O)C(O)C1O` (stereo unspecified), the outcome [1] is reported as “inactive [at 9.29 µM]” and the activity change, negative = cytotoxicity [2] is reported as 1.43% [at 9.29 µM].
For `CC1(C)C=CN2C(=O)C3=CCCN3C(=O)[C@@H]2C[C@@]12Nc1ccccc1C2=O`, the Potency [1] was “inactive” and the Potency [2] was “inactive”.
With `COC(=O)C1=CO[C@@H](O[C@@H]2O[C@H](CO[C@@H]3O[C@H](COC(=O)/C=C/c4cc(OC)c(O)c(OC)c4)[C@@H](O)[C@H](O)[C@H]3O)[C@@H](O)[C@H](O)[C@H]2O)[C@@H]2C(CO)=CC[C@H]12` the Potency [1] was “inactive” and the Potency [2] was “inactive”.
With `O=C(c1ccc2nccnc2c1)N1CCCCC1` the Potency [1] was “inactive” and the Potency [2] was “inactive”.
In the case of `O=C(NOCC(O)CO)c1ccc(F)c(F)c1Nc1ccc(I)cc1F` (stereo unspecified), the Potency [1] is reported as “inactive” and the Potency [2] is reported as “inactive”.
With `C[C@@H]1O[C@@H](O[C@H]2[C@H](O)[C@@H](O[C@@H]3O[C@H](CO)[C@@H](O)[C@H](O[C@@H]4O[C@H](CO)[C@@H](O)[C@H](O)[C@H]4O)[C@H]3O)[C@H](O[C@H]3CC[C@@]4(C)C(=CC[C@@H]5C4CC[C@@]4(C)C5C[C@@H]5OC6(CC[C@@](C)(CO[C@@H]7O[C@H](CO)[C@@H](O)[C@H](O)[C@H]7O)O6)[C@@H](C)[C@@H]54)C3)O[C@@H]2CO)[C@H](O)[C@H](O)[C@H]1OC1OC(CO)C(O)C(O)C1O` (stereo partly specified) the outcome [1] was “inactive [at 9.29 µM]” and the outcome [2] was “inactive [at 9.29 µM]”.
With `COc1c2c(c(C)c3c1C(=O)OC3)O[C@@]1(C)CC(O)C(C(C)(C)O)[C@](C)(CCC(=O)O)[C@H]1C2` (stereo partly specified) the Potency [1] was “inactive” and the Potency [2] was “inactive”.
With `C[C@@H]1O[C@@H](O[C@H]2[C@H](O[C@H]3CC[C@@]4(C)C(CC[C@]5(C)C4CC=C4[C@@H]6CC(C)(C)CC[C@]6(C(=O)O[C@@H]6OC[C@H](O)[C@H](O)[C@H]6O[C@@H]6O[C@@H](C)[C@H](O[C@@H]7O[C@H](CO)[C@@H](O)[C@H](O)[C@H]7O)[C@H](O)[C@H]6O)[C@H](O)C[C@]45C)C3(C)C)O[C@H](CO)[C@@H](O[C@@H]3OC[C@@H](O)[C@H](O)[C@H]3O)[C@@H]2O)[C@H](O)[C@H](O)[C@H]1O` (stereo partly specified) the outcome [1] was “inactive [at 9.29 µM]” and the outcome [2] was “inactive [at 9.29 µM]”.
For `Cn1cc(-c2ccc3nnc(Sc4ccc5nn(C)cc5c4)n3n2)cn1`, the Potency [1] was “inactive” and the Potency [2] was “inactive”.
With `CC(=O)OC[C@H]1O[C@H](O[C@]2(CO)O[C@H](CO)[C@@H](OC(=O)/C=C/c3ccccc3)[C@@H]2O)[C@H](O)[C@@H](O)[C@@H]1O` the Potency [1] was “inactive” and the Potency [2] was “inactive”.
With `OC1CCC(Nc2ncc3nc(Nc4c(F)cc(F)cc4F)n([C@H]4CCOC4)c3n2)CC1` (stereo partly specified) the Potency [1] was “inactive” and the Potency [2] was “inactive”.
For `CC(NC(=O)C(O)C(C)C)C(=O)NC1C(=O)N(C)CCc2ccccc21` (stereo unspecified), the Potency [1] was “inactive” and the Potency [2] was “inactive”.
For `CC1(C)CCC2(C(=O)OC3OCC(O)C(O)C3O)CCC3(C)C(=CCC4C5(C)CC(O)C(OC6OC(COC7OCC(O)C(O)C7O)C(O)C(O)C6O)C(C)(C)C5CCC43C)C2C1` (stereo unspecified), the outcome [1] was “inactive [at 9.29 µM]” and the outcome [2] was “inactive [at 9.29 µM]”.
In the case of `CC1=C(C(=O)O)/C(=C\CO[C@@H]2O[C@H](CO)[C@@H](O)[C@H](O)[C@H]2O)C(OC(=O)/C=C\c2ccc(O)cc2)C1` (stereo partly specified), the Potency [1] is reported as “inactive” and the Potency [2] is reported as “inactive”.
